Bioassay records (PubChem)
TDP1 cell noCPT – qHTS for Inhibitors of human tyrosyl-DNA phosphodiesterase 1 (TDP1): qHTS in cells in absence of CPT. DT40 Tdp1-/- hTDP1 cells, no CPT, ATP luminescence, 48 h. Potency, µM (top dose mostly 46.2 µM), inactives show top-dose activity change, negative = growth inhibition, usual class: inhibitors. hit rate 15% among 420,000. AID 686978, 2013; note: potency is the fitted concentration of half-maximal effect; nearly all actives have a fitted effect of over 55% in size
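Seeded 400 DT40-hTDP1 cells/well (vehicle DMSO, no 20 nM CPT); pinned compounds; ≥48 hr at 37 °C; CellTiter-Glo luminescence as viability measure.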
CtBP-E1A blk – CtBP/E1A binding inhibition; AID 651724; AlphaScreen GST-E1A/His-CtBP binding, 1536-well; hits give low values; hit rate 0.49% among 340,000; activity change, % (concentration not given with the values); in the data active = activity change below about -65%; inconclusive = mostly about -30% to -63%
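Steps: dispense buffer (Tris pH 8.0, NaCl 300 mM, TCEP 1 mM, BSA, Tween 20); add 5X protein mix (GST-E1A, His-CtBP, 125 nM each); pin 23 nL compound; 2 h at 37 °C, dark; add 5X beads (50 ug/mL); 1 h; read.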
TDP1 block – TDP1 (human) enzyme inhibition; hit rate 0.28% among 350,000; recombinant TDP1, AlphaScreen DNA substrate cleavage; Q9NUW8; Potency, µM (doses to about 130 µM), inactives show at the top dose activity change, negative = inhibition, actives largely listed as inhibitors; note: potency is the fitted concentration of half-maximal effect; nearly all actives have a fitted effect of over 40% in size
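Signal: AlphaScreen proximity between streptavidin donor and anti-FITC acceptor beads on intact substrate. Reaction: Tdp1 1 nM, substrate 15 nM final, 5 min RT after 15 min compound preincubation.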
IL-1B inflam inh – blocks inflammasome-driven IL-1 beta release | THP-1 LPS/ATP IL-1B secretion, AlphaLISA, 16 h; hits give low values | activity change, % at 57.5 µM | hit rate 4.7% among 360,000; in the data active = activity change below about -50%; inconclusive = mostly about -30% to -49%
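Secreted IL-1B measured by AlphaLISA bead assay after 16 h compound exposure of THP-1 cells; compounds (final up to 57.5 uM) added 1 h before LPS (250 ng/mL) and ATP (1.25 mM) stimulation; lower signal means less secretion.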
Six1-Eya2 inh – inhibitors of human Six1/Eya2 interaction; AlphaScreen GST-Six1/His-Eya2 binding, biochemical; hits give low values; AID 651725; Q15475+O00167; activity change, % (concentration not given with the values); hit rate 0.56% among 360,000; in the data active = activity change below about -65%; inconclusive = mostly about -30% to -63%
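Homogeneous AlphaScreen proximity assay pairing GST-Six1 with His-tagged Eya2 (added as 5X mix: 250 nM and 500 nM) in 50 mM Tris pH 8.0, 300 mM NaCl, 1 mM TCEP. Glutathione donor and nickel acceptor beads; 1 h, 37 °C, dark.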
DT40 TDP1 CPT – DT40-hTDP1 cell growth loss with CPT; hit rate 12% among 420,000; AID 686979; chicken DT40 Tdp1-/-;hTDP1 cells + 20 nM CPT, ATP luminescence, 48 h; Potency, µM (doses to about 46.2 µM), inactives show top-dose activity change, negative = growth inhibition, usual class: inhibitors; note: potency is the fitted concentration of half-maximal effect; nearly all actives have a fitted effect of over 55% in size
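Chicken DT40 Tdp1-/- cells complemented with human TDP1, 400 cells/well, exposed to compounds plus 20 nM camptothecin for at least 48 h at 37 C; viability read as ATP content by CellTiter-Glo luminescence.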
* = called active by the depositor; ? = inconclusive; . = not tested or not shown; [ ] = dose if it differs, or a comment. This is a sample that favours compounds with a hit; in the whole collection about 18% have one here. Unless noted, calls come from the whole dose curve; as a rule, active = well fitted curve in the direction sought with a large enough effect; inconclusive = small, poorly fitted or top-dose-only effect, or another doubt; inactive = no such curve, though single readings can be large; an effect the other way counts as inactive or inconclusive. % is set by controls: 0 for no effect and ±100 for the full control effect.

SMILES | TDP1 cell noCPT | CtBP-E1A blk | TDP1 block | IL-1B inflam inh | Six1-Eya2 inh | DT40 TDP1 CPT
CCCc1cc(NCc2ccccn2)n2c(nc3ccccc32)c1C#N | 18.4µM* | -17.5 | 2.6% | -9.7 | -22.5 | ?
CC12CCC(=O)N1C(C(=O)N1CCN(S(=O)(=O)c3ccc(F)c(F)c3)CC1)CS2 (stereo unspecified) | -19.3% | 5.6 | . | 2.8 | 1.6 | 4.1%
COc1ccc(NC(=O)c2c(NCc3ccc(C)o3)sc3c2CCCCC3)c(OC)c1 | 18.4µM* | . | 6.6% | . | . | 9.2µM*
COc1ccc(/C=N/OCC(=O)N=Nc2c(O)[nH]c3ccc(Br)cc23)cc1 | ? | -27.4 | 3.7% | -13.3 | -4.7 | ?
CCc1ccc(C(=O)O)cc1 | -7.6% | 1.1 | 5.7% | 11.0 | 4.3 | 15.9%
O=[N+]([O-])c1ccc(-c2cn3nc(-c4ccccc4)c(-c4ccccc4)nc3n2)cc1 | ? | 4.6 | 0.0% | . | 0.6 | 4.4%
COc1ccc(-c2cc(NC(C)=O)c3ncc(-c4ccc(F)cc4)n3c2)cc1OC | 14.6µM* | -9.0 | . | -18.5 | -0.7 | 23.1µM*
C[C@H](O)[C@@H]1CN2CCc3c([nH]c4ccccc34)[C@@H]2C[C@@H]1N(C)C(=O)Nc1cccc2ccccc12 | ? | -13.5 | . | -20.7 | -5.1 | ?
COc1cc2c(cc1OC)C(NNC(=O)c1ccc(Br)o1)=NC(C)(C)C2 | ? | . | 3.1% | -0.2 | -2.7 | 20.6µM*
CCc1cc2c(=O)c(-c3nc4ccccc4n3C)coc2c(CN2CCN(C)CC2)c1O | -0.7% | 1.5 | 50.1µM* | -3.6 | -3.1 | -0.2%
COc1ccc(N(C(=O)c2ccc(Cl)cc2)S(=O)(=O)c2ccc(C)cc2)cc1 | 23.1µM* | . | 2.2%[12.3 µM] | . | . | ?
COc1ccc(S(=O)(=O)N2c3cc(Cl)ccc3Oc3nc4ccccc4nc32)cc1 | 1.64µM* | 1.5 | 0.0% | 44.9 | 18.4 | 0.731µM*
Cc1cc(C)cc(NC(=O)CCn2c(=O)c3cccn3c3ccccc32)c1 | 8.2µM* | . | 3.6% | 20.3 | -11.7 | 5.8µM*
CS(=O)(=O)N1CCN(c2ccc([N+](=O)[O-])c(SCc3ccco3)c2)CC1 | ? | -5.5 | 0.0% | 14.9 | -14.5 | ?
COc1ccc(N(C(=O)C(C)C)S(=O)(=O)c2ccc3ccccc3c2)cc1 | ? | 22.1 | . | 26.0 | -5.7 | 14.6µM*
CCN(CC)S(=O)(=O)c1cccc(NC(=O)/C=C/c2cccc([N+](=O)[O-])c2)c1 | 29.1µM* | -28.0 | 4.2% | 17.0 | -29.2 | ?
CC12CN(S(=O)(=O)c3ccccc3)CC(C)(CN(S(=O)(=O)c3ccccc3)C1)C2 | ? | -7.4 | -3.5% | -1.9 | 3.9 | 2.31µM*
COc1ccccc1-c1c(C)oc2cc(OC(=O)c3ccco3)ccc2c1=O | ? | 6.3 | 4.4% | 2.6 | -4.4 | ?
O=C1CC(c2ccc3c(c2)OCCO3)Oc2ccc([N+](=O)[O-])cc21 (stereo unspecified) | 16.4µM* | . | . | -68.5* | 1.2 | ?
O=C(CCCCCBr)N1CCC(CC2CC(c3ccc(Cl)cc3)=NO2)(C(=O)NCC2CCCCC2)CC1 (stereo unspecified) | ? | 6.8 | . | -18.5 | 2.1 | -28.8%
O=C(OCc1ccc(COC(=O)c2ccc(O)cc2)cc1)c1ccc(O)cc1 | ? | -4.4 | . | 1.5 | -3.2 | -28.8%
COC(=O)c1cc(OC)c(OC)cc1NCC(=O)Nc1cccc(C(F)(F)F)c1 | ? | -0.6 | 8.5% | -11.8 | -14.2 | -29.1%
N#Cc1nc(N2CCCCC2)nc(N(c2ccccc2)c2ccccc2)n1 | 12.6µM* | . | -3.7% | . | . | 11.2µM*
Cc1ccc(S(=O)(=O)N(CC(=O)Nc2ccc(C(C)C)cc2)Cc2ccccc2)cc1 | ? | . | -10.1%[12.3 µM] | . | . | ?
O=C(C[C@H]1C/C=C\C[C@@H](Cc2ccc(F)cc2)C(=O)O[C@@H](c2ccccc2)CNC1=O)N[C@@H](CO)Cc1ccccc1 | -16.6% | . | -3.6% | -0.9 | -4.2 | -14.0%
